# In PubChem BioAssay AID2506 (National Center for Advancing Translational Sciences (NCATS), 2010):
# Where “and” joins values, the source holds several entries; their conditions need not be identical. Equal values may be shown once. Unmarked numbers belong to inactive results. Calls follow the shape of the dose curve; as a rule, active = well fitted curve in the direction sought with a large enough effect; inactive = no such curve, though single readings can be large or run the other way.
# System: 4-diphosphocytidyl-2-C-methyl-D-erythritol kinase IspE (bacterial, species not stated)
# Assay: Confirmatory Assay for Inhibitors of Human Galactokinase (GALK): CDP-Me assay counterscreen for probe SAR
# Settings: Kinase-Glo ATP luminescence, 1 h
# Excerpt: NIH Molecular Libraries Probe Production Centers Network [MLPCN] NIH Chemical Genomics Center [NCGC] MLPCN Grant: R03 MH085689-01 Assay Submitter (PI): Kent Lai (University of Utah School of Medicine, 50 N Mario Capecchi Drive, Salt Lake City, UT 84132) NCGC Assay Overview The GHMP kinase family is a unique class of important enzymes that plays an essential role in many metabolic processes. It contains more than 170 protein members among which are the galactokinase (GALK) and the CMK enzymes. GALK plays a crucial role in galactose processing and is a potential therapeutic target for Classic Galactosemia (OMIM: 230400). CMK is involved for the non-mevalonate synthesis of isoprenoids precursors and natural products like sterols or ubiquinones which are important to many biological functions. Although the sequence identity between GALK and CMK is low, the three-dimensional structures and active sites are highly similar. Therefore to determine the validity and selectivity of an active compound observed in the GALK qHTS screen (AID: 1868), a bioluminescent counter-screen targeting bacterial CMK was developed. In addition, because the mevalonate independent synthesis of isoprenoids are more prevalent in opportunistic pathogens such as bacteria, CMK is a potential novel therapeutic target where selective inhibitors could be used to determine potential antibacterial effects. The CMK (provided by Kent Lai) was assayed using ATP and 4-diphosphocytidyl-2-C-methyl-D-erythritol (CDP-ME; Echelon, cat# I-M052) as substrates. Promega Kinase-Glo Plus (cat# V3774) technology was used to detect the residual ATP following kinetic reaction. Briefly, the Kinase-Glo Plus contains Ultra-Glo [5] luciferase and D-luciferin which generates a bioluminescence signal from the remaining ATP.
# NCGC Assay Protocol Summary: Three uL/well of substrate solution (15 uM ATP, 30 uM CDP-ME, 20 mM HEPES pH8.0, 5 mM MgCl2, 40 mM KCl, 1 mM DTT, 0.01% BSA final concentration) was dispensed into 1536-well, assay plates (Greiner, solid white medium-binding plates) with Aurora Discovery BioRAPTR Flying Reagent Dispenser (FRD; Beckton-Dickenson). Compound and control solutions (23 nL) were transferred to the assay plate using the Kalypsys 1536-pin tool. One uL/well enzyme solution (0.25 ug/mL CDP-Me kinase, 20 mM HEPES pH8.0, 5 mM MgCl2, 40 mM KCl, 1 mM DTT, 0.01% BSA final concentration) was then added using the FRD yielding a total kinase reaction volume of 4 uL/ well. After 1 hour of room temperature incubation, 4 uL Kinase-Glo Plus reagent was added for a final assay volume of 8 uL/well. After 1 min, luminescence was detected with the ViewLux plate reader (Perkin Elmer, Waltham, MA) using a 1 sec exposure time and 2x binning settings.
row,Compound,max response
1,O=C1CCCC2=C1C1(CCCC1)N=C(Nc1nc3ccccc3o1)N2,4.68% and -2.85%
2,O=C1CCCC2=C1C1(CCCOC1)N=C(Nc1nc3ccccc3o1)N2 (stereo not drawn),3.35%
3,CC1(C)CC(=O)C2=C(C1)NC(Nc1nc3ccccc3o1)=NC2c1ccccc1Cl (stereo not drawn),1.88%
4,O=C1CCCC2=C1C1(CCCC1)N=C(Nc1nc3cc(-c4ccccc4)ccc3o1)N2,-2.69%
5,O=C1CCC2=C1C(c1ccccc1Cl)N=C(Nc1nc3ccccc3o1)N2 (stereo not drawn),-0.401%
6,CCC1CCC2(C1)N=C(Nc1nc3ccccc3o1)NC1=C2C(=O)CCC1 (stereo not drawn),0.524% [middle of 5 runs]
7,O=C1CCCC2=C1C(c1ccc(Cl)cc1)N=C(Nc1nc3ccccc3o1)N2 (stereo not drawn),0.739%
8,O=C1CCCC2=C1C1(CCCCC1)N=C(Nc1nc3ccccc3o1)N2,-0.522%
9,O=C1CCCC2=C1C1(CCS(=O)(=O)C1)N=C(Nc1nc3ccccc3o1)N2 (stereo not drawn),-0.863%
10,O=C1CCCC2=C1C1(CCCC1)N=C(Nc1nc3ccccc3n1Cc1ccccc1)N2,4.95%
11,CC1(C)CC(=O)C2=C(C1)NC(Nc1nc3ccccc3o1)=NC2c1ccccc1 (stereo not drawn),1.82%
12,CC1CCC2(C1)N=C(Nc1nc3ccccc3o1)NC1=C2C(=O)CCC1 (stereo not drawn),2.87%
13,O=C1CCCC2=C1C1(CCSCC1)N=C(Nc1nc3ccccc3o1)N2,-0.443%
14,O=C1CCCC2=C1C1(CCCC1)N=C(Nc1nc3cc4ccccc4cc3o1)N2,5.94%
15,O=C1CCCC2=C1C(c1ccccc1Cl)N=C(Nc1nc3ccccc3o1)N2 (stereo not drawn),-2.1%
16,COc1cccc(C2N=C(Nc3nc4ccccc4o3)NC3=C2C(=O)CC(C)(C)C3)c1 (stereo not drawn),0.986%
17,O=C1CCCC2=C1C1(CCSC1)N=C(Nc1nc3ccccc3o1)N2 (stereo not drawn),-0.317%
18,CC1(C)CC(=O)C2=C(C1)NC(Nc1nc3ccccc3o1)=NC21CCCC1,-5.27%
19,O=C1CCCC2=C1C1(CCC1)N=C(Nc1nc3ccccc3o1)N2,4.72%

row,Compound,max response
1,Cc1ccc2nc(NC3=NC4(CCCC4)C4=C(CCCC4=O)N3)oc2c1,7.12%
2,O=C1CCCC2=C1C1(CCCC1)N=C(Nc1nc3cc(Br)ccc3o1)N2,5.8%
3,O=C1CCC2=C1C1(CCCC1)N=C(Nc1nc3ccccc3o1)N2,2.86%
4,CC1(C)N=C(Nc2nc3ccccc3o2)NC2=C1C(=O)CCC2,3.59%
5,Cn1c(NC2=NC3(CCCC3)C3=C(CCCC3=O)N2)nc2ccccc21,5.48%
6,O=C1CC(c2ccccc2)CC2=C1C1(CCCCC1)N=C(Nc1nc3ccccc3o1)N2 (stereo not drawn),5.2%
7,Cc1ccc(C2N=C(Nc3nc4ccccc4o3)NC3=C2C(=O)CC(C)(C)C3)cc1 (stereo not drawn),2.37%
8,Cc1nc(Nc2nc3ccccc3o2)nc2c1C(=O)CC(C)(C)C2,-1.17%
9,CC1(C)CC(=O)C2=C(C1)NC(Nc1nc3ccccc3o1)=NC2c1cccc(Cl)c1 (stereo not drawn),2.44%
10,COc1ccc(C2N=C(Nc3nc4ccccc4o3)NC3=C2C(=O)CC(C)(C)C3)cc1 (stereo not drawn),1.84%
11,COc1ccccc1C1N=C(Nc2nc3ccccc3o2)NC2=C1C(=O)CC(C)(C)C2 (stereo not drawn),1.66%
12,O=C1CCCC2=C1C1(CCCC1)N=C(Nc1nc3cc(Cl)ccc3o1)N2,3.11%
13,O=C1CCCC2=C1[C@@]1(CCC(c3ccccc3)C1)N=C(Nc1nc3ccccc3o1)N2 (stereo partly drawn),3.98%
14,CC1(C)CC(=O)C2=C(C1)NC(Nc1nc3ccccc3o1)=NC2c1cccc(F)c1 (stereo not drawn),2.59%
15,Cc1ccc2oc(NC3=NC4(CCCC4)C4=C(CCCC4=O)N3)nc2c1,5.2%
16,O=C1CC(c2ccccc2)CC2=C1C1(CCCC1)N=C(Nc1nc3ccccc3o1)N2 (stereo not drawn),3.59%
17,CC1(C)CC(=O)C2=C(C1)NC(Nc1nc3ccccc3o1)=NC2c1cccc(O)c1 (stereo not drawn),1.58%
18,CC1(C)CC(=O)C2=C(C1)NC(Nc1nc3ccccc3o1)=NC2c1cccnc1 (stereo not drawn),1.01%
19,O=C1CCCC2=C1C1(CCOCC1)N=C(Nc1nc3ccccc3o1)N2,4.63%
